From PubChem
In the library only some 9.2% were active in any assay of this set; here they are far more common.
ELG1 DNA repair: qHTS screen for small molecules that inhibit ELG1-dependent DNA repair in human embryonic kidney (HEK293T) cells expressing luciferase-tagged ELG1. HEK293T ELG1-luciferase reporter, luminescence, 16 h; DNA damage induced by 5-fluorouridine. Potency, µM (titrated, usually from 46.1 µM), inactives show at the top dose activity change, negative = inhibition, most hits filed as inhibitors. 330,000 compounds, 2.3% hits. AID 504467, 2011; note: % is set by controls: 0 for no effect and ±100 for the full control effect; nearly all actives have a fitted effect of over 55% in size
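In this reporter screen, reduction of luminescence relative to DMSO vehicle indicated activity. Compounds and 5-fluorouridine were added together to 2,000 cells per well, incubated for 16 hr at 37 °C, then developed with ONE-Glo.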
NPC1 promoter act: qHTS Assay for NPC1 Promoter Activators; Huh7 NPC1 promoter luciferase reporter, 24 h; Potency, µM (doses to about 9.22 µM), for the others: top-dose activation, usual class: activators; 320,000 compounds, 2.4% hits; note: % of control where 0% means no effect; nearly all actives have a fitted effect of over 60% in size
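Luminescence read-out of NPC1 promoter-driven luciferase in stably transfected Huh7 cells; compounds delivered in DMSO and left 24 h at 37C, 5% CO2, qHTS titration format.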
ELG1 genotox: qHTS screen for small molecules that induce genotoxicity in human embryonic kidney (HEK293T) cells expressing luciferase-tagged ELG1 | HEK293T ELG1-luciferase reporter, luminescence, 16 h | Potency, µM (top dose mostly 46 µM), for the others: at the highest dose activity change, positive = activation, hits mostly activators | 330,000 compounds, 1.3% hits; note: % of control where 0% means no effect; nearly all actives have a fitted effect of over 60% in size
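Genotoxic stress is detected as increased luminescence from luciferase-tagged ELG1 in HEK293T cells, measured with ONE-Glo after a 16 hr treatment at 37 °C.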
FLuc modulator: qHTS profiling assay for firefly luciferase inhibitor/activator using purifed enzyme and Km concentrations of substrates (counterscreen for miR-21 project); Luciferin 4-monooxygenase (Photinus pyralis), P08659; purified FLuc, Km substrates, luminescence inhibition; Potency, µM (highest dose often 57.5 µM), without a hit: top-dose activity change, negative = inhibition, usual class: inhibitors; 360,000 compounds, 6.9% hits; AID 588342, 2011;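 note: plate controls were vehicle for no effect and reference inhibitor for full effect; nearly all actives have a fitted effect of over 55% in size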
Target sequence (P08659 whole entry, looked up): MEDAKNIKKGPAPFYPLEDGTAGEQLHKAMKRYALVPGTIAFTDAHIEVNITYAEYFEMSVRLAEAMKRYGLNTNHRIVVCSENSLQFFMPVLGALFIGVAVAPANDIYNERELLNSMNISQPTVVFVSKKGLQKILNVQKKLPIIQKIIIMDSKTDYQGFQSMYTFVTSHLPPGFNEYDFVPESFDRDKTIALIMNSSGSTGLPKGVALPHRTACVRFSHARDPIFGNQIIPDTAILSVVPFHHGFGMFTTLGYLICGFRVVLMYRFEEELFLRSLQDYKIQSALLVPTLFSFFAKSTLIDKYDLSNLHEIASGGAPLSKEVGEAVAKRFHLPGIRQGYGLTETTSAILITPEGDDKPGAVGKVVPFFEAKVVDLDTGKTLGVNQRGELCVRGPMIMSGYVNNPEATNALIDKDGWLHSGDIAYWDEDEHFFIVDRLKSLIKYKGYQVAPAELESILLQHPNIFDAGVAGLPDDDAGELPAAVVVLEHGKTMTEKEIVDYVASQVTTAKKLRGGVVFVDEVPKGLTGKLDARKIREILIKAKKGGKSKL
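Purified P. pyralis luciferase (10nM final) with 10uM D-luciferin and 10uM ATP (Km levels) in 50mM Tris acetate pH 7.5, 10mM Mg acetate, 0.01% Tween-20, 0.05% BSA; qHTS 6-point titration, ~60 µM downward; luminescence read.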
Rab9 promoter act: qHTS Assay for Rab9 Promoter Activators. Huh7 Rab9 promoter-luciferase reporter, luminescence, 24 h. Potency, µM (top dose mostly 9.22 µM), inactives show at the top dose activation, negative = inhibition, hits mostly activators. 320,000 compounds, 2.8% hits; note: % of control where 0% means no effect; nearly all actives have a fitted effect of over 60% in size
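Cells were plated at 1500 per well in reduced-serum medium with 10% FBS and left 2 h. Compound in DMSO was then added for 24 h at 37 °C. Reporter signal was read by luminescence after 10 min with luciferase detection reagent.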
SMN2 splice enh: qHTS Assay for Enhancers of SMN2 Splice Variant Expression | HEK293 SMN2-luciferase splicing reporter, luminescence, 30-36 h | Potency, µM (highest dose often 46.1 µM), inactives show at the top dose activity change, positive = activation, most hits filed as activators | 210,000 compounds, 2.8% hits | AID 1458, 2008; note: % of control where 0% means no effect; nearly all actives have a fitted effect of over 55% in size
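HEK293 cells carry an SMN2 […]–luciferase reporter in which exon 7 inclusion puts luciferase in frame. Cells were plated 10-12 h before compound addition, then incubated 30-36 h at 37C. ONE-Glo luminescence was read; sodium butyrate at 4.5 mM final served as control.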
* hit, by the source's call; ? = inconclusive; . = not tested or not shown; [ ] = dose if it differs, or a comment. Calls come from the whole dose curve; as a rule, active = well fitted curve in the direction sought with a large enough effect; inconclusive = small, poorly fitted or top-dose-only effect, or another doubt; inactive = no such curve, though single readings can be large; an effect the other way counts as inactive or inconclusive. Potency is the fitted concentration of half-maximal effect.

SMILES	ELG1 DNA repair	NPC1 promoter act	ELG1 genotox	FLuc modulator	Rab9 promoter act	SMN2 splice enh
O=C(Nc1ccc(Cl)cc1)Nc1cccc(C(=O)O)c1	?	0.089µM*	-9%	0.067µM*	0.25µM*	.
Nc1ncnc2nc(-c3ccc(C[P+](c4ccccc4)(c4ccccc4)c4ccccc4)cc3)[nH]c12	.	.	.	.	.	-18%[9.22 µM]
COc1ccc(C)cc1S(=O)(=O)N1CCN(C)CC1c1ccccc1 (stereo unspecified)	5%	5%	0%	-2%	6%	.
C/C(=N/OC(=O)C1CC1)c1cc(-c2ccc(Cl)cc2)no1	?	?	?	5.4µM*	2.8µM*	.
CC(Oc1ccc(Cl)cc1Cl)c1nc(-c2ccccn2)no1 (stereo unspecified)	?	?	?	15µM*	?	28%
CCCc1cc(=O)n2[nH]c(NCc3c(Cl)cccc3Cl)nc2n1	-14%	0%	0%	-3%	5%	18%
O=C(N/N=C/c1ccc(Br)s1)c1c[nH]c2ccccc12	?	3.5µM*	3%	21µM*	2.8µM*	8.9µM*
CCOC(=O)c1c(NC(=O)c2cccs2)sc2c1CC(C)(C)OC2	9.2µM*	-2%	-10%	-1%	-7%	-20%
CCN1CCN(Cc2c(O)ccc3c2O/C(=C\C=C\c2ccccc2OC)C3=O)CC1	-3%	-1%	-1%	4.8µM*	2%	4%
COCCCNC(=O)Cn1nnc(-c2ccc(NC(=O)c3ccccc3F)cc2)n1	?	26%	14%	13µM*	27%	?
COc1ccc(/C=C/C(=O)c2cc3c(cc2N)OCO3)cc1	?	?	?	2.1µM*	?	?
COc1cc(OC)c(N(C)S(=O)(=O)c2cccc(C(=O)OCC(=O)c3c[nH]c4ccccc34)c2)cc1Cl	21µM*	-3%	-9%	-3%	-8%	-66%
CCOC(=O)c1[nH]c(C)c(C(=O)Nc2ccc(F)cc2)c1C	?	1%	21%	3%	-5%	6%
O=C(Nc1ccc(F)cc1)Nc1ccc(Cl)cn1	?	26%	?	-4%[2.3 µM]	?	?
COc1ccccc1CN1CC(C(=O)NCCCc2ccc(F)cc2)CCC1=O (stereo unspecified)	10µM*	-1%	-2%[9.26 µM]	-1%	0%	.
O=C(COc1ccc2ccc(=O)oc2c1)Nc1ccc(CCO)cc1	15%	0%	0%	?	-9%	.
COc1ccc(NC(=O)c2ccc3ncsc3c2)cc1	?	3.2µM*	?	8.5µM*	1.4µM*	.
O=C1NC[C@H](c2ccccc2)OC(=O)[C@H](Cc2ccc(F)cc2)C/C=C\C[C@@H]1CC(=O)N(CCO)Cc1ccccc1	?	.	-8%	.	.	.
Cc1nc2sc(-c3ccccc3)cc2c(=O)n1-n1cccc1	?	1.3µM*	?	7.6µM*	1.6µM*	.
Oc1ccc(/C=N\Nc2cc(N3CCOCC3)nc(N3CCOCC3)n2)c(O)c1	10µM*	-6%	-2%	?	-8%	-2%
O=C(Cn1cnc2c(NCc3ccccc3)ncnc21)NCC1CCCO1 (stereo unspecified)	23%	.	-2%	.	.	.
OCCN(CO)CO	.	.	.	.	.	-2%[9.22 µM]
CCN1CCN(S(=O)(=O)c2c(C)cc(C)cc2C)CC1	-7%	3%	-2%	-3%	3%	.
CC(=O)c1c(C)[nH]c(C(=O)N2c3ccccc3CC2C)c1C (stereo unspecified)	?	0%	14%	4%	9%	2%
Cc1ccc(-c2c[n+]3c(n2-c2ccccc2)CCC3)cc1	2.3µM*	-30%	-16%	6%	-34%	.
SMILES	ELG1 DNA repair	NPC1 promoter act	ELG1 genotox	FLuc modulator	Rab9 promoter act	SMN2 splice enh
CCOc1ccccc1NC(=O)Nc1ccc(Cl)cc1	19%	?	7%	21µM*	12%	-21%
O=c1[nH]c(=O)n([C@H]2C[C@H](O)[C@@H](CO)O2)cc1F	-2%	1%	-4%	6%	-2%	-64%
Cc1ccc(C)c(CNC(=O)C2CCN(c3nc4ccccc4nc3C(F)(F)F)CC2)c1	.	.	.	3%	.	.
CN(C)S(=O)(=O)c1ccc(Nc2ccc(-c3ccc4c(c3)OCCO4)nn2)cc1	26%	-5%	3%	6.7µM*	9%	2%
COc1cccc(C(=O)Nc2cccc(SC)c2)c1	?	24%	9.2µM*	9.5µM*	?	?
COc1ccc2sc(-c3ccc(S(C)(=O)=O)cc3)c(-c3ccc(SC)cc3)c2c1	13%	.	0%	.	.	.
COc1cc(C(=O)Nc2ccc(C(F)(F)F)cc2)ccc1OCC(=O)N1CCOCC1	?	17%	0%	6.7µM*	20%	.
CC(=O)Nc1cccc(OCC(=O)Nc2sccc2C(N)=O)c1	?	2.5µM*	?	8.5µM*	1.1µM*	.
CCc1sc(C(=O)NNC(=O)c2cncc(Br)c2)cc1C	-5%	.	1%	.	.	.
CCCCc1nnc(NC(=O)CCSc2ccccc2)s1	0%	4%	-1%	0%	0%	-14%
c1ccc(-c2onc(-c3ccco3)c2-c2ccc3[nH]ccc3c2)cc1	12%	-1%	-2%	19µM*	4%	.
COc1ccc(-c2cc(C(=O)Nc3c(C)nn(Cc4ccccc4C)c3C)no2)cc1	.	.	.	-4%	.	-6%
Cc1ccsc1C(=O)OCC(=O)NCCC1=CCCCC1	?	22%	?	12µM*	22%	20%
CN1CCS/C1=C/C=C1/SC(=S)N(Cc2ccccc2)C1=O	?	18%	?	?	?	23%
COC(=O)c1cc(NC(=O)c2cc(-c3ccc(OC)cc3)oc2C(F)(F)F)ccc1N1CCOCC1	23µM*	-1%	-11%	?	-5%	.
Cc1cc(C)nc(N/N=C/C=C/c2ccccc2)n1	?	-2%	1%	?	7%	1%
CC1CN(S(=O)(=O)c2ccc(C(=O)Nc3ccccc3F)cc2)CC(C)O1 (stereo unspecified)	-21%	.	-3%	.	.	.
CC1=NN(c2ccccc2)C(=O)C1N=Nc1ccc(C)cc1 (stereo unspecified)	7%	1%	1%	-17%	-2%	21%
